According to PubChem BioAssay (NCI):
This is part of a sample that, as a whole, favours compounds with a hit. Of some 83,000 tested, about 20% had one in any assay.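 Note: values are percent growth. 100 is the growth of untreated cells, values between 100 and 0 indicate rising inhibition; between -100 and 0 indicates cell death.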 Active and inactive are the calls of the source. Rule for the calls: active = growth percent below 10; inactive = the rest.

The compounds below were run on HL-60(TB) leukemia (assay: NCI-60 one-dose screen, 48 h (100 = growth as untreated, 0 = no growth, -100 = all killed)). Settings: 10 µM unless noted.

| SMILES | growth |
| --- | --- |
| Cc1ccc(S(=O)(=O)Oc2cc(OS(=O)(=O)c3ccc(C)cc3)cc(OS(=O)(=O)c3ccc(C)cc3)c2)cc1 | 107% (inactive) |
| Clc1ccc(OCc2nc(-c3ccccc3)n[nH]2)c(Cl)c1 | 94.9% (inactive) |
| O=S(=O)(c1ccccc1)n1cc2c(c1-c1ccccc1)CCc1sc(Nc3ccccc3)nc1-2 | 94.1% (inactive) |
| CCNc1cc2c(cc1Br)-c1ccccc1C2=O | 110% (inactive) |
| Nc1c(Cl)cc2c(c1Br)C(=O)c1ccccc1C2=O | 70.7% (inactive) |
| Cc1cc(C)c2c(n1)sc1c(Nc3ccc(Cl)cc3)ncnc12 | -19.1% (active) |
| C=C(C)[C@@H]1CC[C@]2(C(=O)N3CCN(CC)CC3)CC[C@]3(C)[C@H](CC[C@@H]4[C@@](C)(CCC(=O)N5CCN(CC)CC5)[C@H](C(=C)C)CC[C@]43C)[C@@H]12 | 30.4% (inactive) |
| O=C1c2c(c3c4cccc(F)c4[nH]c3c3ccc4ccccc4c23)C(=O)N1O | 31% (inactive) |
| CCCc1nc2ccccn2c1Nc1ccc(C(=O)NO)cc1 | 111% (inactive) |
| Oc1ccc(CCC2CCCC(CCc3ccc(OCCF)cc3)N2)cc1 (stereo not drawn) | 82% (inactive) |
| COc1ccc(C(C)=O)cc1N1C(=O)C2C(C1=O)C1(c3ccccc3)C(=O)C2(c2ccccc2)C(c2ccc(C)cc2)=C1c1ccc(C)cc1 (stereo not drawn) | 17.1% (inactive) |
| C[C@@H]1C(=O)N(C[C@@H](Cc2ccccc2)NC(=O)OCc2ccccc2)[C@]1(Cc1ccccc1)C(=O)OCc1ccccc1 | 13.1% (inactive) |
| NS(=O)(=O)c1ccc(-n2nc(-c3ccccc3)ccc2=O)cc1 | 89.9% (inactive) |
